Screens (PubChem BioAssay)
Compounds with a hit are over-represented: about 3.6% of the library has one in this group of screens.
Mtb FBA inh: Mtb FBA enzyme inhibitors, primary screen, biochemical, fluorescence, strain H37Rv | Fructose-bisphosphate aldolase (Mycobacterium tuberculosis (strain ATCC 25618 / H37Rv)), … | purified M. tuberculosis FBA, fluorescence read-out | inhibition, % at 1 µM | 360,000 compounds, 2.3% hits; in the data active means inhibition above about 27%;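 further: 0% = vehicle and 100% = reference inhibitor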
Target sequence (P9WQA3 whole entry, looked up): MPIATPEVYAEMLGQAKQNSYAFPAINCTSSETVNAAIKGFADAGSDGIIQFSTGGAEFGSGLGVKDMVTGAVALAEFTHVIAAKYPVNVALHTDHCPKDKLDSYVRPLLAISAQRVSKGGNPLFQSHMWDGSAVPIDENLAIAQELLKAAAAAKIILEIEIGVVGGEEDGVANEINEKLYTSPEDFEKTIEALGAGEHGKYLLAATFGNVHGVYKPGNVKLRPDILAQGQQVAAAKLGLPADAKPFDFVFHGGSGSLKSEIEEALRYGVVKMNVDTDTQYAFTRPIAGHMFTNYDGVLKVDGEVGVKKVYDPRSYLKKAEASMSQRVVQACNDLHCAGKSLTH
Mtb hypoxia inh: PubChem AID 1159583. fluorescence inhibition, % (concentration not given with the values). 300,000 compounds, 0.1% hits. M. tuberculosis hypoxia-regulated fluorescent reporter, fluorescence; in the data active means fluorescence inhibition mostly above about 23%, no sharp cut-off; inactive means mostly below about 17%
DUSP3 inh: VHR1 phosphatase inhibitors, primary screen, biochemical, absorbance, uHTS | inhibition, % at 13.3 µM | recombinant VHR phosphatase, pNPP absorbance | 290,000 compounds, 0.52% hits | Dual specificity protein phosphatase 3 (Homo sapiens), P51452; in the data active means inhibition above about 50%
Target sequence (P51452 whole entry, looked up): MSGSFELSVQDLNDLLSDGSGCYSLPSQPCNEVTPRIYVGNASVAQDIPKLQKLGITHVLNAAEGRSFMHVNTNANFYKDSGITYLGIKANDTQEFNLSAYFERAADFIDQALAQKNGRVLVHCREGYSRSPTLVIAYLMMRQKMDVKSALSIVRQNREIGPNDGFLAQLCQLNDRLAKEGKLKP
GDH-TPI counter: GDH-TPI coupling enzyme inhibitors, primary screen, artefact control for M. tuberculosis FBA inhibitor project, biochemical, absorbance, full deck; 360,000 compounds, 1.2% hits; inhibition, % at 4.8 µM; GDH-TPI coupled enzyme counterscreen, NADH absorbance; in the data active means inhibition above about 30%;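 further: 0% = DMSO wells and 100% = wells lacking the enzyme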
Mtb betalactam: beta-lactam sensitization of Mtb H37Rv, H37Rv. inhibition, % at 25 µM. AID 434955, 2010. M. tuberculosis H37Rv growth with meropenem, percent inhibition. 330,000 compounds, 0.27% hits; call rule not given here;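 further: growth measured after seven days incubation then overnight dye step; 0% = bacteria only wells and 100% = bacteria with antibiotic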
The depositor's hits bear a star; ? = inconclusive; · = not tested or not shown; + = active, no number.

SMILES | Mtb FBA inh | Mtb hypoxia inh | DUSP3 inh | GDH-TPI counter | Mtb betalactam
COc1ccc(CNC(=O)C2CCCN(c3nc4ccccc4o3)C2)c(OC)c1 (stereo unspecified) | 0 | 12 | 53* | 3 | 4
CC(C(=O)NCCc1c[nH]c2ccccc12)C1C[C@@]1(C)C(NC(=O)OCc1ccccc1)c1ccccc1 (stereo partly specified) | · | 2 | · | · | ·
C/C(CCc1ccccc1)=N\NC(=S)NCCc1ccccc1 | 8 | · | 50* | 9 | 99
COC(=O)C(NC(=O)c1ccccc1)C(C)O (stereo unspecified) | · | 17 | · | · | ·
O=C1CCC/C(=N/NC(=O)c2sc3ccccc3c2Cl)C1 | 1 | · | 15 | 55* | 22
O=[N+]([O-])c1ccc(/C=N/Nc2ccccn2)cc1 | -3 | · | 58* | 13 | 19
CC1(C)C(C(=O)N2CCN(C(=O)c3ccccc3)CC2)C1(C)C | -4 | -8 | 58* | -9 | 0
COc1ccc(/C=N/NC(=O)c2nc(-c3ccccc3)cc(-c3ccccc3)n2)cc1 | 1 | · | 21 | 32* | 56
O=C(c1ccco1)N1CCN(C(=O)c2cc(-c3ccccc3)nc3ccccc23)CC1 | -1 | 0 | 15 | 5 | -3
CN(CC(Cc1cccc2ccccc12)N(CC(Cc1ccccc1)N(CCc1ccccc1)N=O)N=O)N=O (stereo unspecified) | · | 3 | · | · | ·
C=CCOc1ccc(C=NNC(=O)C(=O)N2CCCCCC2)cc1OC | · | 2 | · | · | ·
O=C(O)CCCC(=O)Nc1ccc(OCc2nc3ccccc3s2)cc1 | 1 | 0 | 57* | -2 | 8
COc1ccc(-c2sc3cc4c(cc3c2C#CCO)OCO4)cc1 | 10 | 10 | · | 3 | 63
CCOC(=O)c1cc(=O)n2c(nc3ccccc32)[nH]1 | + | 7 | · | 16 | 18
CN(C)CCOC(=O)C12CC3(C)CC(C)(CC(C)(C3)C1)C2 | 2 | 3 | 52* | 13 | 7
CC(C)(C)c1csc(NN=Cc2cccnc2)n1 | · | 2 | · | · | ·
Oc1ccc(C=NNC(=S)Nc2ccccc2)nc1 | 9 | · | · | 54* | ·
COC(=O)C1=C(c2c(C)noc2C)CC2CCC1N2C(=O)N1CCC(C)CC1 (stereo unspecified) | · | 7 | · | · | ·
CCN1C2=C(C(=O)CCC2)C(c2ccc(O)c(Br)c2)C2=C1CCCC2=O | 5 | 0 | 26 | 11 | -7
CN1CCc2c(sc(N=Cc3ccco3)c2C(N)=O)C1 | · | 13 | · | · | ·
COc1ccc(C2C=C(C)Nc3nc(SC)nn32)cc1 (stereo unspecified) | 149* | 3 | 18 | 20 | -7
Cc1cccn2c(=O)c3cc(C(=O)NCc4cccnc4)c(=N)n(C)c3nc12 | · | · | 34 | · | ·
Cc1ccc(-c2c(C(=O)N/N=C/c3ccc4c(c3)OCO4)nnn2-c2nonc2N)cc1 | 4 | · | 20 | 43* | 0
COc1cc(/C=N\Nc2nc3ccccc3o2)cc(OC)c1OC | 5 | · | 8 | 34* | 12
O=C(NCC1CCCO1)c1cccc2c1C(=O)c1ccc(-c3ccc(F)cc3OCc3ccccc3)cc1S2(=O)=O (stereo unspecified) | · | 5 | · | · | ·
SMILES | Mtb FBA inh | Mtb hypoxia inh | DUSP3 inh | GDH-TPI counter | Mtb betalactam
CCOc1cc(/C=C2/SC(=O)N(CC(=O)N3CCc4ccccc4C3)C2=O)ccc1OCC(=O)O | -2 | · | -8 | 34* | 44
COc1ccc(-c2oc3cccnc3c2C#CC2(O)CCCCC2)cc1 | + | · | 5 | 34* | 94
CCC(C)NC(=O)c1cc2cc3ccc(OC)cc3nc2o1 (stereo unspecified) | + | 12 | 7 | 21 | 5
COC(=O)c1sccc1-c1ccc(C(N)=O)o1 | · | · | 10 | · | -2
COc1cc(OC)c(OC)cc1/C=N/NC(=O)CCc1c(C)n[nH]c1C | 22 | · | 16 | 56* | 1
COc1ccc(OC)c2c1sc(=NC(=O)c1ccco1)n2C | 0 | 7 | 38 | 34* | 2
CCS(=O)(=O)c1nc(S(=O)(=O)c2ccc(C)cc2)c(NCCCN2CCCC2=O)s1 | 3 | 10 | 23 | 8 | 0
COc1ccc(C(=O)NCCNC(=O)c2cnccn2)cc1OC | 2 | 1 | 52* | -4 | 0
O=C(NN=Cc1ccco1)c1cc(-c2cccc(Br)c2)nc2ccccc12 | · | 9 | · | · | ·
CCCn1c(-c2ccc(OC)cc2)nc2ccccc21 | 9 | 13 | 26 | 4 | ?
C[C@@H]1CN(c2c(F)c(F)c3c(=O)c(C(=O)O)cn(C4CC4)c3c2F)C[C@H](C)N1 | 15 | · | 58* | 4 | ·
OC(Cn1c2ccccc2c2ccccc21)C[n+]1cccc2ccccc21 (stereo unspecified) | -1 | 14 | 57* | 21 | -1
Nc1nc(=S)c2ncn(C3CCCCC3)c2[nH]1 | 5 | 9 | · | 31* | ·
COc1ccc(S(=O)(=O)Nc2ccc3c(c2)C(=O)N(C(C)CO)CC(C)C(CN(C)C(=O)Nc2c(C)noc2C)O3)cc1 (stereo unspecified) | · | 7 | · | · | ·
CCOP(=O)(OCC)c1nc(-c2ccccc2)oc1N1CCCCC1 | + | -7 | 16 | 1 | -1
Cc1ccc(S(=O)(=O)N2C(c3ccc(C(C)C)cc3)CC=C(C(=O)O)C2c2cccc(Cl)c2)cc1 (stereo unspecified) | · | 6 | · | · | ·
CC=CC=CC(=O)Nc1cccc(C2=NOC3(C2)CC(C(N)=O)N(C(=O)CCCCC)C3)c1 (stereo unspecified) | · | 6 | · | · | ·
CC1=C(C#N)C(=O)NC(=O)/C1=C\c1ccc(-c2ccc(C)cc2[N+](=O)[O-])o1 | 1 | 0 | 12 | 3 | ·
COc1ccc2[nH]c(C(=O)Nc3ccc(F)cc3Br)cc2c1 | 6 | 7 | 16 | 32* | 11
Nc1nc2ccccc2n1C(=O)c1cccs1 | 2 | · | 5 | 61* | ·
COCCCNC(=O)c1c(NC(=O)c2ccccc2)n(Cc2ccccc2)c2nc3ccccc3nc12 | 6 | -4 | · | 9 | 5
CC[C@@]12C(=O)N(c3ccccc3)C(=O)N1C(c1ccc(OC)cc1)C1C(=O)N(C(C)(C)C)C(=O)C12 (stereo partly specified) | · | -2 | · | · | ·
CCOc1ccc2ccccc2c1/C=N/NC(=O)CNC(=O)C(c1ccccc1)c1ccccc1 | 1 | · | 52* | 0 | -1
Nc1nc(N)c2cc(Sc3ccc4ccccc4c3)ccc2n1 | 9 | -11 | 23 | 6 | 99
Cc1ccccc1C=NNC(=O)CSc1nc2ccccc2o1 | · | 3 | · | · | ·
SMILES | Mtb FBA inh | Mtb hypoxia inh | DUSP3 inh | GDH-TPI counter | Mtb betalactam
N#Cc1ccc(-c2cn3c(n2)SCC3)cc1 | + | 5 | 2 | 4 | 8
CC1CCC2C(=O)N3C(CCC(C)C3c3ccc(Br)cc3)C(=O)N2C1c1ccc(Br)cc1 (stereo unspecified) | · | 5 | · | · | ·
Cc1cc(C)c(S(=O)(=O)N=C2C=C(Sc3ncn[nH]3)C(=O)c3ccccc32)cc1C | · | 12 | · | · | ·
CC1CN(C(C)CO)C(=O)c2cccc(NC(=O)C3CCCCC3)c2OC1CN(C)S(C)(=O)=O (stereo unspecified) | · | 17 | · | · | ·
COc1cc(C(C)=O)ccc1OC(=O)c1cc2cccc(OC)c2oc1=O | -2 | 10 | 15 | 57* | -1
NCCCCC1CNC(=O)C(=O)N1CCc1cccc(F)c1 (stereo unspecified) | · | 15 | · | · | ·
